Experimental data published in ChEMBL document CHEMBL4513216, “Probing the Open Global Health Chemical Diversity Library for Multistage-Active Starting Points for Next-Generation Antimalarials” (ACS Infect Dis, 2020).
In all, about 69,000 compounds went through this assay and about 8,600 (12%) showed an effect of 50% or more. What follows is part of a selection rich in strong results, with near analogues and random picks from the rest.

test system: Plasmodium berghei; assay: Screen against P. berghei liver stage (PbLuc), transformed with Luciferase, at 10uM; assay type: functional, HepG2; conditions: tested at 10 uM

Row | Compound | INHIBITION
1 | Cc1ccc(-c2ccnc(NC(c3ncccc3C)C3CC3)n2)c(C)n1 (stereo not drawn) | 51.2%
2 | c1ccc2sc(N3CCC4(CCCN4Cc4ncc[nH]4)CC3)nc2c1 | 51.6%
3 | CCN(CC)Cc1cn2c(n1)CN(Cc1c(C)noc1C)CC2 | 16.6%
4 | COCC1c2c(cnn2C)CCN1Cc1ccco1 (stereo not drawn) | 35.8%
5 | C[C@@H]1C[C@H](C(F)(F)F)n2nc(C3CCN(S(=O)(=O)N(C)C)CC3)cc2N1 | -2.11%
6 | CCOc1ncccc1NC(=O)N1CCC(n2cncn2)CC1 | -2.98%
7 | COc1ccc2c(c1)CCCN(C(=O)NCC1CCCO1)C2 (stereo not drawn) | 37.4%
8 | Cc1cc(C(=O)Nc2cc(C3CC3)n[nH]2)c2c(C)nn(C)c2n1 | 0.991%
9 | CCN1CCC2(CC1)CC(COC)N(Cc1csc(C)n1)C2 (stereo not drawn) | 8.85%
10 | c1ccc(Oc2nccnc2C2CCN(C3CCOCC3)CC2)cc1 | -38.3%
11 | CCc1oc2ccc(NS(=O)(=O)CC)cc2c1C(=O)OC | 1.41%
12 | Cc1nc(Nc2nnc(C)s2)cc(C2CCCN2S(C)(=O)=O)n1 (stereo not drawn) | 6.32%
13 | CC(=O)c1cc(CC(=O)NCc2ccc(CN(C)C)cc2)cs1 | 50.1%
14 | COc1ccc(NC(=O)NCc2cccc(N(C)C)n2)c(Cl)c1 | 7.49%
15 | CC(=O)NCCCNC(=O)Nc1ccccc1-n1nc(C)cc1C | 9.06%
16 | CCn1cc(NC(=O)NCCc2ccc3c(c2)OCO3)cn1 | -23.9%
17 | Cc1csc(CNC(=O)CCCc2cccs2)n1 | 3.48%
18 | COCC(=O)N1CCC(c2nccnc2Oc2cccnc2C)CC1 | 50.4%
19 | Cc1nc(C)n(CC2CN(Cc3nc4ccccc4n3C)CCO2)n1 (stereo not drawn) | 22.3%
20 | Cc1nnc(N2C[C@@H](OCC3CCCC3)[C@H]3OCCC[C@H]32)s1 | -36%
21 | Cn1cc(CN2CCCC3(CCN3S(C)(=O)=O)C2)cn1 (stereo not drawn) | 28.7%
22 | Cn1ccnc1CNC(=O)c1cnc(C2CCNCC2)cn1 | 33%

Row | Compound | INHIBITION
23 | CCN1CCC(NC(=O)c2ccc(F)cc2I)CC1 | 2.7%
24 | Cn1cc(C2COC3(CCN(C(=O)c4ccn(C)n4)CC3)C2)cn1 (stereo not drawn) | 41.6%
25 | O=C(c1ccccc1)N1CCCC2(CCN2Cc2cccc(F)c2)C1 (stereo not drawn) | 61.1%
26 | CN1CC(=O)N(c2cccc(F)c2)CC12CCN(CC1CC1)C2 (stereo not drawn) | 19.5%
27 | Cc1nc(-c2ccc(Cl)s2)sc1C(=O)NCCCC(N)=O | -102.2%
28 | CN(C)C(=O)Cn1c(C2CC2)c(CN2CCC(O)CC2)c2cccnc21 | -8.58%
29 | O=C1CCc2cc(S(=O)(=O)NC(=O)c3ccc4c(c3)CCO4)ccc2N1 | 44.7%
30 | Cc1cc(N2CCC(N(C)C(=O)c3sccc3C)CC2)nc(C)n1 | 68.6%
31 | CN(Cc1ncc(-c2ccccc2)o1)C1CCCN(c2cccnn2)C1 (stereo not drawn) | 43.2%
32 | CNC(=O)c1cccc(NC(=O)CN2CCCN(S(C)(=O)=O)CC2)c1 | -7.27%
33 | COCC(=O)NCc1cc(=O)n2c(n1)CN(Cc1ccncc1)CCC2 | 22.2%
34 | Cc1ccc(F)c(C(=O)NC2CCC(N3C(=O)CCC3=O)CC2)c1 (stereo not drawn) | -35%
35 | CCc1nc(NS(=O)(=O)c2ccc(F)cc2C)no1 | -3.16%
36 | O=C(NCCO)C1CN(c2cncnc2)CCO1 (stereo not drawn) | 3.91%
37 | Cc1cc(C(=O)NCc2ccccn2)no1 | -1.88%
38 | Cn1cc(C(=O)N2CCCC(Cc3nccs3)C2)cn1 (stereo not drawn) | 20.2%
39 | Cn1cncc1CN1CCc2nc3sccc3c(=O)n2CC1 | -9.08%
40 | CNC(=O)CN1CCC(c2nn(C)c(=O)n2-c2ccccc2)CC1 | 53.7%
41 | CN1CCO[C@@H]2CN(C(=O)NCc3ccccc3)CC[C@@H]2C1 | 16.8%
42 | CCOCC(=O)N1CC[C@@H]2O[C@@H](C)C[C@H]2C1 | 43.9%
43 | Cc1ccc(C(=O)NCCN2CCOCC2)cc1N(C)S(C)(=O)=O | 55.5%
44 | Cc1csc(C(=O)NCCN2CCC(c3cccs3)CC2)c1 | 68.2%

Row | Compound | INHIBITION
45 | O=C(c1[nH]nc(C2CC2)c1Cl)N1CCN(C2CC2)CC1 | 8.13%
46 | c1cncc(-c2nnc([C@H]3CCN(CC4CC4)C3)o2)c1 | 67.8%
47 | COc1ccccc1NC(=O)NCc1nnc(SC)n1C | 8.125%
48 | Cc1ccc(CNC(=O)c2ccc(F)cc2)o1 | 0.868%
49 | CC(=O)N1CCCC(c2nnc3n2CCN(C(=O)C2CCCCC2)C3)C1 (stereo not drawn) | 33.39%
50 | Cc1ccc(CN2CCc3ncc(CNS(C)(=O)=O)n3CC2)o1 | 35.1%
51 | CCC(O)CN1CCN(C(=O)c2cc3ccccc3n2CC)CC1 (stereo not drawn) | 1.75%
52 | N#Cc1cccc(S(=O)(=O)N2CCCCC2CCN2CCCC2=O)c1 (stereo not drawn) | 20.1%
53 | CCn1cc(C(=O)N2CCCC3(CCC(=O)N(CCC(C)C)C3)C2)cn1 (stereo not drawn) | -47.8%
54 | N#CCCN(Cc1ccco1)C(=O)C1CCCc2ccccc21 (stereo not drawn) | 24.2%
55 | NC(=O)CN(Cc1ncc(-c2ccccc2)o1)C1CCCC1 | -32%
56 | OCC1(O)CCCN(Cc2nnc(-c3ccccc3)o2)CC1 (stereo not drawn) | 21.2%
57 | COc1cccc(OCCn2c(C)c(C)oc2=O)c1 | 31.4%
58 | COCC(=O)NCC1CCC(c2nnc(-c3cccnc3)o2)CC1 (stereo not drawn) | -8.58%
59 | CNC(=O)c1cnn2c(C3CCCN3C)ccnc12 (stereo not drawn) | -6.73%
60 | O=c1[nH]cnc2c1CCN(S(=O)(=O)c1ccc(Cl)cc1)C2 | 36.2%
61 | COC[C@@]12CCC[C@@H]1CN(C(=O)COc1ccccc1OC)C2 | 19.5%
62 | O=C(c1nc2c(o1)CN(CC1CC1)C2)N1CCCC1 | 18.5%
63 | CCNC(=O)[C@@H]1C[C@H](N)CN1Cc1ccc2cccc(Cl)c2n1 | 35.4%
64 | CC(O)CN1CCC(CNCc2ccccc2F)CC1 (stereo not drawn) | -34.365%
65 | Cn1c(N)c2c(=O)n(C)c(-c3ccccc3)cc2c(C#N)c1=O | 0.868%
66 | O=S(=O)(CCO)CCc1ccccc1Cl | 25.2%

Row | Compound | INHIBITION
67 | OCC1CCC2(CC1)CN(Cc1ccccc1F)Cc1ccccc1O2 (stereo not drawn) | 53.5%
68 | CCCc1noc(CNC2CCCN(Cc3noc(C4CC4)n3)C2)n1 (stereo not drawn) | -37.7%
69 | CC(C)N(C)S(=O)(=O)N(Cc1cccs1)Cc1cccs1 | 14.6%
70 | Cc1noc(C)c1C(=O)N1CCCC1c1c(C)nn(C)c1C (stereo not drawn) | -50.5%
71 | Cc1ccc(C(=O)N2CC[C@@H]3CN(C4CCOCC4)CCO[C@@H]3C2)o1 | 22.2%
72 | COCCn1ccnc1CN(Cc1ccccn1)CC(C)C | 44%
73 | Cc1ccc(-c2ccnc(NCC3(N(C)C)CCOCC3)n2)c(C)n1 | 19.2%
74 | Cn1cc(CN2CC[C@H](O)[C@@H]2Cc2ccccc2)cn1 | 17.1%
75 | CC(NC(=O)OC(C)(C)C)c1nnc(S(=O)(=O)Cc2ccc(Cl)cc2)o1 (stereo not drawn) | -19.1%
76 | O=C(O)c1c(-c2cccnc2)ncc2c1CCN(Cc1cccnc1)C2 | 6.66%
77 | COc1cc(N(C)CCCn2nc(C)cc2C)ncn1 | 14.3%
78 | O=C(Nc1ccc(CC(=O)N2CCSCC2)cc1)NC1CCCC1 | 33.2%
79 | Cc1cnc(C(=O)N2CCCC(Cn3cc(C4CC4)nn3)C2)cn1 (stereo not drawn) | -66.7%
80 | O=C1[C@@H]2CC[C@@H](CN(C3CSCCSC3)C2)N1Cc1cscn1 | -14.9%
81 | COc1ccc(F)c(F)c1CN1CCC2(CC1)[C@H](O)C[C@@H]2OCCN | 7.31%
82 | COc1ccnc(N2CCN(C(=O)c3ccc(Cl)o3)CC2)n1 | -9.76%
83 | CC1(C(=O)N2CCOCC2)CN(Cc2ccccn2)CCO1 (stereo not drawn) | 44.4%
84 | Cc1nc(N2C[C@@H](CN3CCCN(C)CC3)[C@@H](CO)C2)c2ccsc2n1 | 50.1%
85 | CCCn1ncc2c(C(=O)Nc3n[nH]c(SC)n3)cc(C3CC3)nc21 | 53%
86 | O=C(O)c1c(-c2cncnc2)ncc2c1CCN(Cc1cccnc1)C2 | 96.1%
87 | CCNc1nc(-c2cccnc2)c(-c2ccnc(NS(C)(=O)=O)n2)s1 | 47.1%
88 | Cc1cc(C(=O)N2CCC(n3cc(CO)nn3)CC2)ccc1F | 39.3%

Row | Compound | INHIBITION
89 | COCCCn1ccc(NC(=O)NCc2cccc(N(C)C)c2)n1 | 21.5%
90 | Cn1cnnc1CCNC(=O)c1cnn(Cc2ccccc2)c1 | 10.7%
91 | COCc1cncc2c1CCN(Cc1ccccn1)C2 | -13.2%
92 | COc1ccc(-n2ncc(C(C)NC3CCOCC3)c2C)cc1 (stereo not drawn) | 23.7%
93 | NC(=O)C1CCN(C(=O)C2SCCc3sccc32)CC1 (stereo not drawn) | 69.7%
94 | COCc1ccc(C(=O)N2CCC(c3cc4ncc(C)nc4[nH]3)C2)cc1 (stereo not drawn) | 20.8%
95 | Cc1ncc2c(n1)CN(Cc1nc(Cc3ccccc3)no1)CC2 | 41.2%
96 | Cn1ccnc1C(=O)N[C@@H]1CN(CC2CCOCC2)[C@@H]2CCCO[C@@H]21 | 63.8%
97 | O=C(N1CCOCC1)N1CCc2[nH]nc(COc3cccc(Cl)c3)c2C1 | 67.5%
98 | CNS(=O)(=O)CCCN1CCN(C(C#N)c2ccccc2)CC1 (stereo not drawn) | 47.3%
99 | COc1cccc(COc2nc(C(C)C)no2)c1 | 17.4%
100 | O=c1c(NCCNCCO)c(N2CCN(Cc3ccccc3)CC2)c1=O | 28.3%
101 | COCCc1noc(CN2CCC(c3ccccc3C(=O)O)C2)n1 (stereo not drawn) | 35.7%
102 | CN(Cc1cnn(C)c1)S(=O)(=O)N1CCCC1c1ccco1 (stereo not drawn) | 52.2%
103 | Cc1ccc(CN2Cc3c(C(=O)N4CCCC4)nn(C)c3C2)s1 | -30.6%
104 | Cc1cc(C)n(CCC(=O)N2CCC(c3nc(C)no3)CC2)n1 | 47.4%
105 | Cc1cc(C)n(CCC(=O)N2CCCC(n3nc(C)nc3C)C2)n1 (stereo not drawn) | 30.2%
106 | Fc1ccc(CN2CCC(c3nccnc3-n3ccnc3)CC2)cc1 | 37%
107 | Cc1ccc(C(=O)N2CC[C@@]3(C[C@@H](NS(C)(=O)=O)CCO3)C2)s1 | 50.9%
108 | CC/N=c1\nc(NCC)nc2n1C(O)(Nc1cc(Cl)ccc1Cl)CS2 (stereo not drawn) | 56%
